# Screening results (PubChem)
# PERK inhibitor – blocks human PERK kinase. Q9NZJ5. CHO PERK-DD fusion, SEAP luminescence translation reporter. inhibition, % at 5.6 µM. actives 0.17% (n = 220,000). AID 1416;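 active = inhibition above the mean inhibition of all tested compounds plus 3 SD, set separately per screening campaign, cut at about 2.9% in these data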;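 note: PERK kinase domain activated by AP20187 dimerizer at 100 nM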
# eIF4H inh – inhibitors of RNA binding by human eIF4H; eIF4H fluorescence polarization binding assay; inhibition, % at 35 µM; actives 0.94% (n = 290,000); AID 2012;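 note: calls also rest on retests at 20 µM and on dose response follow-up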
# PABP polyA inh – blocks human PABP binding to poly(A) RNA; fluorescence polarization; inhibition, % at 35 µM; actives 1% (n = 290,000);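 note: calls also rest on retests at 20 µM and on dose response follow-up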
# GRK2 aptamer HTS – inhibitors of human GRK2 displacing RNA aptamer. inhibition of aptamer binding, % at 10 µM. actives 0.59% (n = 330,000). P25098. AID 488847. bead flow cytometry, FAM-aptamer displacement from GRK2;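 active = inhibition of aptamer binding above 40%, roughly 3 SD of noise, on plates passing a quality check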;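 note: median bead fluorescence of bound FAM aptamer so fluorescent compounds give negative values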
# PABP1 MLLE inh – inhibitors of microRNA-mediated deadenylation, human PABP1 MLLE binding | P11940 | actives 0.36% (n = 360,000) | inhibition, % at 20 µM | GST-MLLE / FITC-PAM2 fluorescence polarization; in the data active = inhibition above about 35%, passing the limit was not always enough
# Numbers stand for hits; . = inactive; ? = inconclusive; / = no result given; + = active, no number. Hits are enriched below; roughly 1.9% of the tested compounds scored in any of these assays. Unless noted, the rule behind the calls is not given here.
SMILES,PERK inhibitor,eIF4H inh,PABP polyA inh,GRK2 aptamer HTS,PABP1 MLLE inh
Cc1ccc(C(=O)NCC(=O)Nc2cccc(C(F)(F)F)c2)cc1,.,+,.,.,.
O=C(Nc1cccs1)Nc1c(F)c(F)c(F)c(F)c1F,.,.,.,.,43.1
Cc1ccc(-c2cc(C(=O)N/N=C/c3ccc([N+](=O)[O-])o3)c3ccccc3n2)o1,/,76.1,32.0,.,.
COc1ccc(/C=C/C(=O)c2ccc(NC(=O)c3cccs3)cc2)cc1OC,.,.,.,.,.
O=C(Oc1ccc[nH]c1=O)c1cc([N+](=O)[O-])cc([N+](=O)[O-])c1,.,.,30,.,.
Cc1cc(C)cc(N=Cc2[nH]c3ccc(Br)c(Cl)c3c2O)c1,.,?,3.8,.,.
O=C(CSc1ccsc1[N+](=O)[O-])Nc1cc(F)ccc1F,.,.,.,/,.
CCCCc1c(C)nc2ccc(C)cc2c1SCCC(=O)O,.,.,.,.,.
Cc1nc2cc(C(=O)OCC(=O)NC34CC5CC(CC(C5)C3)C4)ccc2n1-c1ccccc1,.,.,.,41.0,.
O=C(CN1C(=O)NC2(CCCc3ccccc32)C1=O)Nc1cc(F)ccc1F (stereo not given),/,/,/,.,.
Cn1c(/C=C/c2ccc([N+](=O)[O-])o2)nc2ccccc2c1=O,.,?,67.6,.,.
COc1cc(C2C(C#N)=C(N)Oc3cc(C)oc(=O)c32)cc2c1OCO2 (stereo not given),.,68.9,49.5,.,.
O=C(N/N=C/c1ccco1)c1cccc(N2CCCC2=O)c1,.,90.8,.,.,.
CC1CN(CC(=O)N2CCc3[nH]c4ccccc4c3C2)CC(C)O1 (stereo not given),.,.,.,.,.
COc1cc(C(=O)NCC(=O)NNC(=O)C2COc3ccccc3O2)cc(OC)c1OC (stereo not given),/,/,/,.,.
CC1SC(=NC(=O)C(C)N2C(=O)c3ccccc3C2=O)NC1=O (stereo not given),.,.,.,.,.
CCN(C(=O)c1nn(-c2ccc(OC)cc2)c(=O)c2c1c1ccccc1n2C)c1ccc(OC)cc1,.,.,.,.,.
O=C(NC1CCCCC1)c1cccnc1Sc1ccccc1Cl,/,.,.,.,.
CC(C)C(NC(=O)c1ccccc1)C(=O)NC1=NCCS1 (stereo not given),.,.,.,.,43.9
O=C(CN1C(=O)S/C(=C/c2cccn2-c2ccc(O)cc2)C1=O)N1CCCC1,/,.,.,.,.
O=[N+]([O-])c1ccc(C2NS(=O)(=O)N=C3CCCCCN32)cc1 (stereo not given),3.6,.,.,.,.
O=C(O)c1cccc(-n2cccc2/C=C2/SC(=O)N(CC(=O)N3CCCC3)C2=O)c1,/,90,74,.,.
CC(=O)c1cccc(NC(=S)NC(=O)c2cccc(Cl)c2)c1,.,.,.,.,.
CCCCN(C=O)c1c(CC)nc2ccc(C(=O)N3CCCCC3)cn12,/,/,/,/,.
CC(C)(C)NC(=O)C(c1cccs1)N(CC1CCCO1)C(=O)c1ccc(-c2ccccc2)[nH]1 (stereo not given),.,+,.,.,.
SMILES,PERK inhibitor,eIF4H inh,PABP polyA inh,GRK2 aptamer HTS,PABP1 MLLE inh
COCc1nnc(NC(=O)CCCCCN2C(=O)c3ccccc3C2=O)s1,.,.,.,.,.
COCCNC(=S)N/N=C(\C)c1ccccc1O,.,.,.,.,44
CC(=O)c1ccc(OC(C)C)c(Cc2c(O)nc(N)[nH]c2=O)c1,.,0.7,99.8,.,.
COc1ccc(C2CC(c3cccs3)=NN2S(C)(=O)=O)cc1 (stereo not given),.,.,.,.,.
Cc1cc(Sc2ncnc(N)c2[N+](=O)[O-])ncn1,.,.,.,.,45.9
O=c1cc(-c2ccc(O)cc2)oc2c1ccc1ccccc12,/,/,/,.,.
CCCCOC(=O)C1=C(C)N(C)C(=O)NC1c1cc2c(cc1Br)OCO2 (stereo not given),/,/,/,/,.
NC(=S)N/N=C/c1c(O)ccc2ccccc12,.,.,.,.,47.4
C#CCOCCOCCOCCNc1nc(N2CCN(C(=O)[C@H](CCCCN)n3cc(CCCC)nn3)CC2)nc(N2CCN(C(=O)[C@H](Cc3ccc(O)cc3)n3cc(CCO)nn3)CC2)n1,.,.,.,47.0,.
CC(=O)Nc1ccccc1C(=O)C(=O)Nc1cccc(C(=O)NCc2ccccc2)c1,.,.,.,.,.
COc1ccc(NC(=O)c2ccc(NCCN3C(=O)CCC3=O)c([N+](=O)[O-])c2)cc1,.,?,3.6,.,.
COCCn1nnnc1C(c1cccs1)N1CCN2CCCC2C1 (stereo not given),.,.,.,.,.
CCCn1c(SCC(=O)NC(=O)NCc2ccco2)n[nH]c1=O,.,74.0,35.7,/,/
COc1ccccc1NCCC(=O)OCC(=O)Nc1ccccc1Cl,/,/,/,.,.
CC(=O)N1CCc2cc(N=NC3=C(O)CCCC3=O)ccc21,.,54.3,1.4,.,.
Cc1ccc(NC2=C(NC(=O)c3ccccc3)C(=O)c3ccccc3C2=O)cc1Cl,.,.,.,.,46
